Laboratory results: PubChem BioAssay (NCI)
Compounds without any hit were thinned out: in the full panel of roughly 83,000, 20% have a hit.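 Single-concentration screen, 48 h exposure, 96-well plates. Endpoint: percent growth. Below 10 = active.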 Values without a mark were called inactive. Calls of active or inactive are those of the source.

Experiments:
Experiment in all cases: NCI-60 one-dose screen, 48 h (100 = growth as untreated, 0 = no growth, -100 = all killed)
Settings in all cases: 10 µM unless noted
NCI-H23 lung = test system: NCI-H23 lung
NCI-H226 lung = test system: NCI-H226 lung
NCI-H322M lung = test system: NCI-H322M lung
HOP-62 NSCLC = test system: HOP-62 NSCLC
NCI-H460 lung = test system: NCI-H460 lung
HOP-92 NSCLC = test system: HOP-92 NSCLC
NCI-H522 lung = test system: NCI-H522 lung
A549/ATCC NSCLC = test system: A549/ATCC NSCLC
786-0 renal = test system: 786-0 renal
COLO 205 colon = test system: COLO 205 colon
DU-145 prostate = test system: DU-145 prostate
K-562 leukemia = test system: K-562 leukemia
MALME-3M melanoma = test system: MALME-3M melanoma
MDA-MB-231 breast = test system: MDA-MB-231 breast
SF-268 CNS = test system: SF-268 CNS
SF-295 CNS = test system: SF-295 CNS
SF-539 CNS = test system: SF-539 CNS
UACC-257 melanoma = test system: UACC-257 melanoma
M14 melanoma = test system: M14 melanoma
RXF 393 renal = test system: RXF 393 renal

Structure (SMILES)	growth (NCI-H23 lung)	growth (NCI-H226 lung)	growth (NCI-H322M lung)	growth (HOP-62 NSCLC)	growth (NCI-H460 lung)	growth (HOP-92 NSCLC)	growth (NCI-H522 lung)	growth (A549/ATCC NSCLC)	growth (786-0 renal)	growth (COLO 205 colon)	growth (DU-145 prostate)	growth (K-562 leukemia)	growth (MALME-3M melanoma)	growth (MDA-MB-231 breast)	growth (SF-268 CNS)	growth (SF-295 CNS)	growth (SF-539 CNS)	growth (UACC-257 melanoma)	growth (M14 melanoma)	growth (RXF 393 renal)
Cn1c2ccccc2c2nnc(N/N=C/c3ccccn3)nc21	19.3%	5.03% (active)	11.8%	4.96% (active)	-11.5% (active)	14.5%	18.2%	21.1%	-21.6% (active)	-8.79% (active)	13.7%	10.2%	-34.1% (active)	56.2%	6.74% (active)	-25.3% (active)	-35.9% (active)	7.22% (active)	-42.1% (active)	
CCCCCC(CCCCC)C(=O)O	114%	112%	103%	98.1%	116%	78.8%	88.8%	102%	107%	102%	119%	99.8%	119%	105%	104%	108%	104%	116%	112%	135%
CCCCCCC(C)c1ccccc1O (stereo not drawn) (tested in a mixture with another compound)	90.2%	109%	117%	99%	101%	69.1%	105%	100%		108%	116%	106%	106%	104%	112%	116%	99.3%	117%	111%	113%
O=C(/C=C/C=C/c1ccccc1)c1ccco1	92.2%	109%	110%	117%	94.7%	96.1%	38%	101%	104%	103%	99.7%	43%	113%	102%	91.5%	112%	106%	108%	93.9%	46%
C1=C(c2ccccc2)C(c2ccc(OCCN3CCCCC3)cc2)Oc2ccccc21 (stereo not drawn)	58.4%	74.4%	77.4%	60.5%	-20.2% (active)	59.3%	24.7%	59.2%	55.6%	-55.1% (active)	77.1%	10.8%	2.37% (active)	48.4%	62.2%	52.7%	71.8%	-40.6% (active)	-58% (active)	20.4%
CC1OC(OC2C(OC3CCC4(C)C(CCC5(C)C4CC=C4C6CC(C)(C)CCC6(CO)C(O)CC45C)C3(C)C)OC(C(=O)O)C(OC3OC(COC4OC(CO)C(O)C(O)C4O)C(O)C(O)C3O)C2O)C(O)C(O)C1O (stereo not drawn)	-82.1% (active)	-63.6% (active)	-96.2% (active)	-71.6% (active)	15.4%	-38.7% (active)	-64.9% (active)	-70.1% (active)	-91.9% (active)	-86% (active)	7.81% (active)	-30.8% (active)	-73% (active)	-86.1% (active)	1.99% (active)	-85.2% (active)	-84.5% (active)	-49.3% (active)	-67.4% (active)	-51.2% (active)
NC(=S)N/N=C/c1ccc(Cl)s1	106%	97.4%	101%	109%	101%	97.5%	98.6%	106%	105%	105%	106%	99.5%	104%	110%	102%	103%	100%	104%	105%	99.9%
N[C@H](C(=O)O)[C@@H]1CC(Cl)=NO1	22.8% [20 µM]	38.1% [20 µM]	37.2% [20 µM]	26.1% [20 µM]	7.07% [20 µM] (active)	63.6% [20 µM]	25.4% [20 µM]	19.1% [20 µM]	24.2% [20 µM]	33.5% [20 µM]	37.7% [20 µM]	20% [20 µM]	33.5% [20 µM]	43.4% [20 µM]	25.5% [20 µM]	31.2% [20 µM]	21.4% [20 µM]	39.1% [20 µM]	16.9% [20 µM]	48.7% [20 µM]
O=C1C2=C(Nc3cc([N+](=O)[O-])ccc3N2)OC1c1c2ccccc2cc2ccccc12 (stereo not drawn)	51.7%	82.9%	71.8%	88%	46%	44.1%	24%	71.1%	48.3%	118%	74.6%	21.6%	97.9%	65.8%	33.2%	57.5%	58.8%	74.4%	70.1%	65.1%
